From the supplement of paper PMC9492666
Where a name gives a salt, the structure may show the parent alone.

Experiments:
HCC1937 = assay: relative cell viability, compound alone, vs DMSO (fraction of DMSO control); higher = less growth inhibition; settings: 72 h
MDA-MB-231 = assay: as above; settings: 72 h
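Further: viability read out with the CCK-8 kit in 96-well plates, screening a set of 303 compounds acting on lipid metabolism targets.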

Row | SMILES | relative cell viability (HCC1937) | relative cell viability (MDA-MB-231)
1 | C=C[C@H]1CN2CC[C@H]1C[C@@H]2[C@@H](O)c1ccnc2ccc(OC)cc12 [Quinidine sulfate] | 0.803 | 1.02
2 | COC(=O)c1sccc1S(=O)(=O)Nc1ccc(Nc2ccccc2)cc1OC | 0.795 | 0.871
3 | CCCCCCCCCCCC1=C(O)C(=O)C=C(O)C1=O [Embelin] | 1.08 | 0.983
4 | CCCCCCCCCCCCCCOc1ccc(C(=O)O)o1 | 1.07 | 1
5 | CN(C)C(=N)NC(=N)N [Metformin] | 0.646 | 0.93
6 | O=C(O)c1cc(F)c2nc(N3[C@@H]4CC[C@H]3C[C@@H](OCc3c(-c5ccccc5OC(F)(F)F)noc3C3CC3)C4)sc2c1 [Tropifexor] | 1.05 | 0.971
7 | Cc1cc(=O)oc2c(O)c(O)ccc12 [7,8-Dihydroxy-4-methylcoumarin] | 0.911 | 1.02
8 | Cc1cccc(Nc2cc(Cl)nc(SCC(=O)O)n2)c1C [Pirinixic Acid] | 0.824 | 0.88
9 | O=C(Nc1ccc(C(O)(C(F)(F)F)C(F)(F)F)cc1)c1ccccc1Cl | 1.05 | 1.01
10 | C=C(C)[C@@H]1CCC2=CC(=O)C[C@@H](C)[C@]2(C)C1 [Nootkatone] | 0.882 | 1.02
11 | CC(C)(Oc1ccc(Cl)cc1)C(=O)O [Clofibric acid] | 1.24 | 0.825
12 | CCCc1cc(-c2nc(-c3ccc(C)cc3)cs2)ccn1 [Fatostatin] | 0.733 | 0.745
13 | CCN(CC)c1ccc(C=NNC(=O)c2ccncc2)c(O)c1 | 0.4 | 0.624
14 | CN1CCN(c2ccc(/C=C(\C#N)c3ccccc3Br)cc2)CC1 [DG172 (dihydrochloride)] | 0.933 | 0.965
